Bioassay records (PubChem BioAssay)
mHTT-CaM PPI inh – mutant huntingtin-calmodulin interaction inhibitors – biochemical, AlphaScreen, primary screen; AlphaScreen His-mHTT/GST-CaM binding, luminescence; inhibition, % at 15 µM; 3.6% of 190,000 active; AID 1671202, 2021;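 note: 0% = both proteins with DMSO and 100% = one protein alone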
Pf apPOL inh – Pf-apPOL inhibitors, biochemical, fluorescence | 0.25% of 210,000 active | Recombinant Pf-apPOL, molecular beacon fluorescence, 1.5 h | Plasmodium falciparum apicoplast DNA polymerase (apPOL) | inhibition, % at 10 µM
Starred values were filed as active, the others as inactive; . = no result shown; ! = not active in a repeat. Compounds with a hit are over-represented: about 3.5% of the library has one in this group of screens. Cut-off read from the data, not from the text of the source: active = inhibition above about 50%; inactive = the rest.

SMILES	mHTT-CaM PPI inh	Pf apPOL inh
O=S(=O)(NCc1ccc2c(c1)OCO2)c1ccc2[nH]c3c(c2c1)CCCCC3	96*	-5
O=C1OC(c2cc([N+](=O)[O-])ccc2Cl)=N/C1=C\c1cccc(Cl)c1	10	4
COc1ccc(C)cc1NC(=O)CCC1CCN(c2cc(NC3CC3)ncn2)CC1	39	-3
Cc1ccnc(N2CCCC(C(=O)N3CCN(c4cc(Cl)ccc4C)CC3)C2)n1 (stereo unspecified)	90*	-5
O=C1OC(c2cccc([N+](=O)[O-])c2)=N/C1=C\c1cccs1	13	-2
C[C@@]12CCC=C[C@H]1[C@H](c1ccc(Br)cc1F)N(Cc1ccccc1)C2=O	90*	-4
COCCNc1nc(C)nc2onc(C)c12	-5	0
COCCNC(=O)NCCC1CCN(S(=O)(=O)c2ccccc2)CC1	32	-2
O=C(NCCc1csc2nc(-c3cccc(F)c3)nn12)Nc1ccccc1C(F)(F)F	-4	-9
COc1ccc(C=C2SC(=S)N(CCC(=O)O)C2=O)c(OC)c1	8	-6
O=C(Nc1ccccc1)c1ccccc1	.	-7
COc1ccc(C2c3c(-c4ccccc4)n[nH]c3C(=O)N2c2ccccc2)cc1 (stereo unspecified)	59*	6
CCN1c2cc(C)ccc2-n2cccc2C12CCN(C(=O)Nc1ccccc1)CC2	52*	-6
Cc1ccc(C(=O)N2CC(=O)Nc3ccc(Br)cc3C2c2ccccc2)cc1C (stereo unspecified)	98*	-4
COc1ccc2[nH]cc(CCN3CC(C(=O)Nc4nc5ccc(C)cc5s4)CC3=O)c2c1 (stereo unspecified)	56*	-2
O=C(CSc1cc(-n2cccn2)ncn1)Nc1cccc(Cl)c1F	-6	-4
N#CC1=C2NC(=O)c3c(sc4c3CCCC4)N2C2=C(C(=O)CCC2)C1c1ccc([N+](=O)[O-])cc1 (stereo unspecified)	0	0
Cc1cccc(COC[C@H](Cc2ccccc2)N2CCN(C(=O)c3cccc(Cl)c3)CCC2=O)c1	98*	-4
CCC1CCCCN1C(=O)c1ccc2ncc3c(=O)n(-c4ccccc4)[nH]c3c2c1 (stereo unspecified)	66*	0
O=C(c1ccc(F)cc1)N1CCN(C2=NS(=O)(=O)c3ccccc32)CC1	1	-5
COc1ccc(OCC(=O)N2CCc3cn(C)c4cccc(c34)C2)cc1	33	-6
O=C1C=C/C(=C/c2ccc(Br)o2)O1	5	.
Brc1cccc(-c2noc(CSc3nccn3-c3ccccc3)n2)c1	63*	0
O=[N+]([O-])c1ccc(-c2csc(=Nc3ccccc3)n2CCO)cc1	32	1
Cc1ccc(S(=O)(=O)N(CC(=O)Nc2ccccc2F)c2ccccc2C)cc1	82*	-5
SMILES	mHTT-CaM PPI inh	Pf apPOL inh
Cc1ccc(-n2nc3c(c2NC(=O)C(C)Oc2ccccc2)CS(=O)(=O)C3)c(C)c1 (stereo unspecified)	4	2
CCOC(=O)N1CCc2nn(CC(=O)Nc3cccc(C(F)(F)F)c3)c(=O)cc2C1	41	-6
COc1ccc(-c2csc(NC(=O)c3ccc(Br)s3)n2)cc1OC	69*!	64*!
C=CCNC(=O)CN(c1ccc(C(C)C)cc1)S(=O)(=O)c1ccccc1	-2	-1
COCCN1C(=O)C2(SCCN2C(=O)c2ccc(OC)cc2)c2ccccc21 (stereo unspecified)	22	-2
Oc1ccc2ccccc2c1C(c1cccs1)N1CCCCC1 (stereo unspecified)	.	6
Cc1ccc(N2CC(C(=O)NCc3ccccn3)CC2=O)cc1 (stereo unspecified)	100*	-19
N#CC1=C(N)OC2=C(C(=O)CCC2)C1c1ccccc1 (stereo unspecified)	-6	-2
CCOc1ccc(N2CC(C#N)=C3c4cc(OC)c(OC)cc4CCN3C2)cc1	14	-3
O=C(c1cnn2ccc(C3CCN(C(=O)C4CCCCC4)CC3)cc12)N1CCOCC1	11	-2
Cc1cccc(NC(=O)C2CCCN(c3cnn(C)c(=O)c3)C2)c1C (stereo unspecified)	1	3
CCCCc1ccc(C(C2C(=O)CC(C)(C)CC2=O)C2C(=O)CC(C)(C)CC2=O)s1	45	.
Cc1sc(NC(=O)c2nc3ccccc3s2)c(C#N)c1C	-1	7
O=C(Nc1ccccc1)c1nc[nH]c1C(=O)Nc1ccccc1	-7	-8
CC(C)NC(=O)c1ccc2ncc3c(=O)n(-c4ccc(Cl)cc4)[nH]c3c2c1	51*	2
CNC(=O)C1=CCN(C(=O)c2ccc(C)c(C)c2)CC1	3	0
N#CSc1ccc(NC2(c3ccccc3)C(=O)c3ccccc3C2=O)cc1	3	-1
CC(=O)Nc1cccc(N2CC(C(=O)Nc3cccc(C)c3)CC2=O)c1 (stereo unspecified)	-1	-3
COc1ccc(CNc2ccc3c(c2)ncn3C)c(OC)c1	3	-6
Cc1cc(NC(=O)CSc2nc3c(cc2C#N)CCC3)no1	-6	-2
COc1cccc(NC(=O)Nc2ccc(Cl)cc2)c1	-6	-3
CC1=Nc2ccccc2C1=Cc1c(O)n(-c2ccc(C)cc2)c(=O)[nH]c1=O	12	-44
CC(C)NC(=O)CCC1CCN(c2cc(NC3CC3)ncn2)CC1	3	-4
CCOCCCNC(=O)C1CCN(Cc2cc3ccccc3n2Cc2ccccc2)CC1	76*	1
COc1ccc(C2SCCN2C(=O)c2ccc([N+](=O)[O-])cc2)cc1 (stereo unspecified)	9	3
SMILES	mHTT-CaM PPI inh	Pf apPOL inh
C=CCc1c(C)nc2nc(SCC(=O)Nc3cccc(Cl)c3)nn2c1C	31	-7
Cc1cc([N+](=O)[O-])ccc1NCc1c[nH]c2ccccc12	69*	2
COc1ccc2c(c1)c(CC(=O)NCc1cccnc1)c(C)n2C(=O)c1ccc(Cl)cc1	58*	-4
COc1ccc(N2C(c3ccsc3)=Cc3cc4c(cc3C2c2c[nH]c3ccccc23)OCO4)cc1 (stereo unspecified)	70*	-9
COc1cccc2cc(C(=O)NC(C)(C)CC(C)(C)C)c(=O)oc12	-2	-4
CSc1cccc(NC(=O)C(=O)NCCC2=CCCCC2)c1	-14	-6
CCOc1ccc(N2CC(c3nnc(NC(=O)c4cccc(Cl)c4)o3)CC2=O)cc1 (stereo unspecified)	77*	-2
CC1(C)Cc2c(sc(N3C(=O)C4CC=C(Cl)CC4C3=O)c2C#N)CO1 (stereo unspecified)	5	-1
CCOC(=O)c1ccc(-n2sccc2=O)cc1	.	96*
CCC1(c2cccc(OS(=O)(=O)c3cc(C)c(Cl)cc3Cl)c2)CCCCN(C)C1=O (stereo unspecified)	.	-10
Cc1ccc(Cn2ccnc2C(=O)N2CCOCC2)cc1	-1	-4
CC(=O)c1cccc(Nc2nc(-c3ccc(Cl)c(Cl)c3)cs2)c1	3	1
O=C(O)c1ccc(C2Nc3ccc(F)cc3C3C=CCC32)cc1 (stereo unspecified)	79*	-8
COc1ccc(C2CC(c3ccccc3O)=NC3(CCN(C(C)C)CC3)N2)cc1OC (stereo unspecified)	38	-7
COc1ccc(NC(=O)N2CC3CC(NS(=O)(=O)c4cccs4)C2C3)cc1F (stereo unspecified)	6	-7
CN(C)CCN(C(=O)CCc1ccccc1)c1nc2c(Cl)cccc2s1	62*	2
